PubChem BioAssay
For some of these results: Entries with a potency or affinity are not part of this list. Calls of active or inactive are those of the source.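 Rule for the calls, unless noted: active = primary screen active and over 50% activation in each of two duplicate runs; inactive = the rest.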

Columns and labels:
[1] = tested on: TRPC4 beta (transient receptor potential cation channel C4), mouse; test: activators of mouse TRPC4 channel, confirmation, cell-based, Fluo4 calcium, HEK293 TRPC4beta/mu-opioid, duplicates, 10 µM (AID 2426;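 active = fluorescence ratio normalized to control raised more than 50% in primary screen plus both repeat runs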); settings: Fluo4 calcium fluorescence, at 10 µM; active compounds read high
[2] = tested on: transient receptor potential cation channel C4 beta (TRPC4), mouse; test: activators of mouse TRPC4 channel, confirmation, cell-based, second round, Fluo4, HEK293 TRPC4beta/mu-opioid, 1 µM (AID 2461); settings: Fluo4 calcium fluorescence, at 1 µM; active compounds read high
[3] = tested on: TRPC4 (transient receptor potential cation channel C4 beta), mouse; test: positive allosteric modulators of mouse TRPC4, confirmation, cell-based, second round, Fluo-4, HEK293 TRPC4beta/mu-opioid, 1 µM (AID 2554;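 active = primary screen hit whose fluorescence ratio, in both repeats, exceeds the weak agonist control mean by 3 SD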); settings: DAMGO EC20, Fluo-4 calcium flux, at 1 µM; active compounds read high
[4] = tested on: TRPC4 beta (transient receptor potential cation channel C4), mouse; test: positive allosteric modulators of mouse TRPC4, confirmation, cell-based, Fluo-4, HEK293 TRPC4beta/mu-opioid (AID 2555;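 active = primary screen hit whose calcium fluorescence ratio, in both repeats, exceeds the weak agonist control mean by 3 SD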); settings: DAMGO EC20, Fluo-4 calcium flux, at 10 µM; active compounds read high
[5] = molecular target: Short transient receptor potential channel 4 (Mus musculus) (UniProt Q9QUQ5); test: inhibitors of mouse TRPC4 channel, confirmation, cell-based, Fluo4, HEK293 TRPC4beta/mu-opioid (AID 2636;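 active = calcium signal cut by more than 3 SD below the full-agonist control yet still positive, in both repeats and the earlier primary screen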); settings: DAMGO, Fluo4 calcium flux, at 10 µM; active compounds read high
[6] = molecular target: Short transient receptor potential channel 4 (Mus musculus) (UniProt Q9QUQ5); test: inhibitors of mouse TRPC4 channel, confirmation, cell-based, second round, Fluo4, HEK293 TRPC4beta/mu-opioid, 1 µM (AID 2637;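 active = calcium signal ratio cut to more than 3 SD under the fully stimulated control mean yet still positive, in both repeats and the primary screen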;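 for inhibition: percent of integrated ratio relative to wells lacking test compound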); settings: Fluo4 calcium flux, DAMGO, at 1 µM; active compounds read high
[7] = molecular target: Short transient receptor potential channel 4 (Mus musculus) (UniProt Q9QUQ5); test: mouse TRPC4 channel activators, dose response, cell-based, HEK293 TRPC4/mu-opioid, Fluo-4 calcium (AID 434937;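 active = primary screen activator hit with a dose response curve and TRPC4 channel activation at any tested dose; inactive = no activation, no dose response, or not a primary hit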); settings: HEK293 TRPC4 cells, Fluo-4 calcium fluorescence ratio; series mostly up to 20 µM
[8] = molecular target: Short transient receptor potential channel 4 (Mus musculus) (UniProt Q9QUQ5); test: TRPC4 positive allosteric modulators, dose response, cell-based, HEK293 TRPC4/mu-opioid, Fluo-4 calcium, EC20 DAMGO (AID 434941;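 active = earlier screen potentiator hit that boosts the TRPC4 ion channel at some dose, with a dose response; inactive = no potentiation, no dose response, or not a prior hit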;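 note: calcium entry triggered by an EC20 dose of DAMGO at the co-expressed mu-opioid receptor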); settings: HEK293 TRPC4/mu-opioid cells, Fluo-4 calcium fluorescence; series mostly up to 20 µM
[9] = molecular target: Short transient receptor potential channel 6 (Mus musculus) (UniProt Q61143); test: inhibition of mouse TRPC6 channel, confirmation, selectivity assay for TRPC4 inhibitor project, cell-based, HEK293, membrane potential dye, duplicate (AID 434948;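 active = active in primary screen and both duplicates, each dropping signal beyond three positive-control SD with fluorescence still positive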); settings: HEK293 TRPC6, membrane potential dye fluorescence, at 10 µM, stimulated with maximal-effect acetylcholine; active compounds read high
[10] = molecular target: Short transient receptor potential channel 6 (Mus musculus) (UniProt Q61143); test: activation of mouse TRPC6 channel, confirmation, selectivity assay for TRPC4 activator project, cell-based, HEK293, membrane potential dye, duplicate (AID 434950;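 active = membrane potential signal rise above negative control mean plus 3 SD in both duplicates, also active in the earlier TRPC4 screen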); settings: HEK293 TRPC6, membrane potential fluorescence, at 10 µM; active compounds read high
[11] = molecular target: Short transient receptor potential channel 6 (Mus musculus) (UniProt Q61143); test: TRPC6 potentiation by TRPC4 potentiator hits, confirmation, selectivity assay for TRPC4 potentiator project, HEK293 cells, membrane potential dye, duplicate (AID 434952;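 active = compound raising the membrane signal above positive-control mean plus 3 SD in both repeats, and a primary screen hit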); settings: HEK293 TRPC6, membrane potential dye fluorescence, at 10 µM, maximal acetylcholine added after compound; active compounds read high
[12] = molecular target: Short transient receptor potential channel 4 (Mus musculus) (UniProt Q9QUQ5); test: calcium flux activators in TRPC4/5HT1a cells, counter-screen for TRPC4 activator project, cell-based, second counter screen, HEK293 TRPC4/5HT1a, Fluo-4 (AID 434977;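 active = calcium signal rise above buffer-control mean plus 5 SD in both duplicates, and also a hit in the primary screen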); settings: Fluo-4 calcium flux, at 10 µM; active compounds read high
[13] = calcium flux inhibitors in TRPC4/5HT1a cells, confirmation, counter-screen for TRPC4 inhibitor project, cell-based, second counter screen, HEK293 TRPC4/5HT1a, Fluo-4 (AID 434978;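 active = primary screen active whose calcium signal fell more than 3 SD beyond the full-serotonin control mean in both duplicate plates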); settings: Fluo-4 calcium flux, at 10 µM, serotonin added to trigger calcium flux; active compounds read high
[14] = tested on: TRPC4 (mouse), co-expressed with 5HT1a in HEK293; test: calcium flux potentiators in TRPC4/5HT1a cells, confirmation, counter-screen for TRPC4 potentiator project, cell-based, second counter screen, HEK293 TRPC4/5HT1a, Fluo-4 (AID 434979;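 active = signal rise over 3 SD above mean of control wells given weak agonist, in both repeats and first screen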); settings: Fluo-4 calcium flux, at 10 µM, serotonin added at its EC20 dose; active compounds read high
[15] = calcium flux activation in mu-opioid HEK293 cells, confirmation, counter-screen for TRPC4 activator project, cell-based, HEK293 mu-opioid receptor line (AID 449723;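 active = hit in primary screen, with calcium signal over 5 SD above buffer well mean in both duplicates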;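 note: counter screen cells carry the mu-opioid receptor alone and lack TRPC4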); settings: Fluo-4 calcium fluorescence, at 10 µM; active compounds read high
[16] = calcium flux enhancement in mu-opioid HEK293 cells, confirmation, counter-screen for TRPC4 allosteric potentiator project, cell-based, HEK293 mu-opioid receptor line (AID 449724;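 active = calcium signal rise more than 3 SD above the low-dose agonist control mean, in both duplicate plates and the primary screen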); settings: Fluo-4 calcium flux, at 10 µM, compound added before EC20 DAMGO stimulus; active compounds read high

Measured: inhibition

Sequence of Short transient receptor potential channel 6 (Mus musculus) (Q61143 whole entry, looked up): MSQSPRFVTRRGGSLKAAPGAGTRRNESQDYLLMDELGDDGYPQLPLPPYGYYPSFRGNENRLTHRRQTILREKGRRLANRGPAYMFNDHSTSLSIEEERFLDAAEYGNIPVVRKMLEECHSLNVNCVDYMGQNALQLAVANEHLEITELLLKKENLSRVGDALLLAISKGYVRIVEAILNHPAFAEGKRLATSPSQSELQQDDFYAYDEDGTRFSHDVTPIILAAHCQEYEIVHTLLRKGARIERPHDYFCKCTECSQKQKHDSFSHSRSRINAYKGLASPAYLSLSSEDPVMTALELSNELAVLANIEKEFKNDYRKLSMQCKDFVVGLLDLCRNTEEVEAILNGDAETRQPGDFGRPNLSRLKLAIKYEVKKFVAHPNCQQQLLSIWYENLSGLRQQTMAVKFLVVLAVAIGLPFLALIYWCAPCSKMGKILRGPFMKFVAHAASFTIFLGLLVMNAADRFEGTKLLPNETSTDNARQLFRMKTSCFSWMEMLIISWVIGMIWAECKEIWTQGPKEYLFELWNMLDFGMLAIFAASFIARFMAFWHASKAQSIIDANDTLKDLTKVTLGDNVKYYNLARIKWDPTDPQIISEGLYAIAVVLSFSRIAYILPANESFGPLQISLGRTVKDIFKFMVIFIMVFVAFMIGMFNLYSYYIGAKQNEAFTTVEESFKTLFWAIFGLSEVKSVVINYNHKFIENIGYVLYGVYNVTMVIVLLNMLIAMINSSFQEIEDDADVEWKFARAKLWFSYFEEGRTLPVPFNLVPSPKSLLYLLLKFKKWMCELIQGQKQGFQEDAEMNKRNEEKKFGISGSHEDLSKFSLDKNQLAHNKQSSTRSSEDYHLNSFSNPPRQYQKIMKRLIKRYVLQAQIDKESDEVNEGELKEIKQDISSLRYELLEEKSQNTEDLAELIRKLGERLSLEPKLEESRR
Sequence of Short transient receptor potential channel 4 (Mus musculus) (Q9QUQ5 whole entry, looked up): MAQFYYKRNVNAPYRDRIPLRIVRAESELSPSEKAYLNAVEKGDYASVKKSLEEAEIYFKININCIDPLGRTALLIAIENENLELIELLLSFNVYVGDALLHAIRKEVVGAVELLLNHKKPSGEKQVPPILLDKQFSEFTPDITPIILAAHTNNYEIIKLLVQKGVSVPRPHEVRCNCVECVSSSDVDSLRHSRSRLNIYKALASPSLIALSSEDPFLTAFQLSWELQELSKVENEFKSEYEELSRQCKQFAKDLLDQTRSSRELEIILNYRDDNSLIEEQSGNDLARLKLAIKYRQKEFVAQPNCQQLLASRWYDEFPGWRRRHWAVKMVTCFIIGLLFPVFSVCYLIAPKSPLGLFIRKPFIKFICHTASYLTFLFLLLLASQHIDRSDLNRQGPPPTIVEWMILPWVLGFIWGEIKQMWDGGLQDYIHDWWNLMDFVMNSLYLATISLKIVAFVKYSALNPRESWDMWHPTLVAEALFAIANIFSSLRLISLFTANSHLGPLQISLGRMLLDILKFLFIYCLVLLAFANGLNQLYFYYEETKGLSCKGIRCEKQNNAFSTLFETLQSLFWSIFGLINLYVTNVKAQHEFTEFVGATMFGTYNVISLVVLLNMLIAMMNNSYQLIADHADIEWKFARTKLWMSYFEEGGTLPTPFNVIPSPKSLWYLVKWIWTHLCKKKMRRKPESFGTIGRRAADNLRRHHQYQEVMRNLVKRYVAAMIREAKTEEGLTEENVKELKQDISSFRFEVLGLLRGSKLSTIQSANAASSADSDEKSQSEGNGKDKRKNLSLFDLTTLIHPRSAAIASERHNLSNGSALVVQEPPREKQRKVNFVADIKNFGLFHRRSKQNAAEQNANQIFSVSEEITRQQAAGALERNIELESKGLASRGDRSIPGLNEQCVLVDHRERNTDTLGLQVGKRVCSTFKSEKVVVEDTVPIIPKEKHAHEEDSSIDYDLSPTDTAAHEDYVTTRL

COc1ccc(C2CC(c3ccccc3)Nc3nc(NC(=O)c4cccs4)nn32)cc1 (stereo unspecified)
active: [5] 95%
inactive: all other assays above

Fc1ccccc1COc1ccc(Br)cc1CNCC1CCCO1 (stereo unspecified)
active: [5] 91% | [6] 42% | [9] 39.5% | [13] 16.8%
inactive: all other assays above

NS(=O)(=O)c1ccc(CCNCc2ccccc2OCc2ccc(F)cc2)cc1
active: [5] 91% | [6] 55% | [13] 24.6%
inactive: all other assays above

CC(C)CN(CC(C)C)c1nc(N)c(C#N)c(CC#N)c1C#N
active: [5] 85% | [13] 39.2%
inactive: all other assays above

CN(CC1CCCN(CCc2cccc(C(F)(F)F)c2)C1)C(=O)c1cc2ccccc2o1 (stereo unspecified)
active: [5] 85% | [13] 1.18%
inactive: all other assays above

Cc1ccc(C(CNS(=O)(=O)c2ccc([N+](=O)[O-])cc2)N2CCN(C)CC2)cc1 (stereo unspecified)
active: [5] 54% | [6] 63%
inactive: all other assays above

C=CCN1CCN(C(c2cccc(OC)c2OC)c2nnnn2CCC(C)C)CC1 (stereo unspecified)
active: [5] 51%
inactive: all other assays above

Cc1ccccc1N1CC(O)(c2cccs2)[N+]2=C1CCCC2 (stereo unspecified)
inactive: all assays above

O=C(c1ccc(Cl)c(Cl)c1)N(Cc1ccco1)c1ccc(O)cc1
active: [5] 94% | [13] 32%
inactive: all other assays above

COCCn1c(SCc2cccc([N+](=O)[O-])c2)nc2ccccc2c1=O
active: [5] 94% | [6] 45% | [13] 20.4%
inactive: all other assays above

CC(C)=CCN1CCN(Cc2cccc3nonc23)CC1CCO (stereo unspecified)
active: [5] 91% | [13] 33.3%
inactive: all other assays above

COc1ccc(O)c(C(=O)c2cnc3c(c2)c(=O)[nH]c(=O)n3C)c1
active: [5] 92% | [6] 63% | [13] 20%
inactive: all other assays above

C=CCn1cnc2scc(-c3ccc(CC)cc3)c2c1=O
active: [5] 57%
inactive: all other assays above

CC1Oc2ccccc2C=C1/C=N/Nc1ccc(C(=O)O)cc1 (stereo unspecified)
active: [5] 82% | [6] 51% | [13] 38.1%
inactive: all other assays above

Cc1ccc(CSc2nc(-c3ccccc3)c(C#N)c(=O)[nH]2)cc1
active: [6] 49% | [13] 12%
inactive: all other assays above

OC1(c2cccs2)CN(c2ccc(Cl)cc2)C2=[N+]1CCCC2 (stereo unspecified)
active: [5] 72% | [13] 35.1%
inactive: all other assays above

Cc1ncsc1CCOC(=O)c1cccc([N+](=O)[O-])c1
active: [5] 83% | [6] 49% | [13] 40%
inactive: all other assays above

CCOC(=O)C1(Cc2cccc(OC)c2)CCN(Cc2cccc(O)c2)CC1
active: [5] 84% | [6] 43%
inactive: all other assays above

Cn1c(=O)c2c(nc(SCc3cccnc3)n2Cc2ccc(F)cc2)n(C)c1=O
active: [5] 79% | [13] 22.8%
inactive: all other assays above

Fc1cccc(Nc2c3c(nc4ccccc24)CCC3)c1
active: [5] 96% | [13] 14.9%
inactive: all other assays above

CN(C)C(CNC(=O)c1oc2ccccc2c1CSc1ncn[nH]1)c1ccco1 (stereo unspecified)
active: [5] 85% | [6] 48%
inactive: all other assays above

COCCn1c(SCC(=O)c2ccccc2)nc2ccccc2c1=O
active: [5] 91% | [6] 48% | [13] 20.4%
inactive: all other assays above

Cc1cc(C)nc(/N=C(\N)N(Cc2ccccc2)Cc2ccccc2)n1
active: [5] 97% | [9] 30.5% | [13] 41.7%
inactive: all other assays above

Cc1ccc(NC(=S)N(CCCN(C)C)Cc2cc3cc4c(cc3[nH]c2=O)OCO4)c(C)c1
active: [5] 96% | [6] 70% | [13] 14.4%
inactive: all other assays above

CCOc1ccccc1N(C(=O)c1snc(C(N)=O)c1N)C(C(=O)NCc1ccccc1)c1ccc(O)cc1 (stereo unspecified)
active: [5] 79% | [13] 41.9%
inactive: all other assays above

Cc1cccc2nc(CSc3ccc(Cl)cc3)cn12
active: [5] 90% | [6] 52% | [13] 21.9%
inactive: all other assays above

CCCN(c1nc(C)cc(OC)n1)S(=O)(=O)c1ccccc1
active: [5] 59% | [13] 25.2%
inactive: all other assays above

Cc1ccc(C(=O)C2=C(O)C(=O)N(Cc3cccnc3)C2c2ccc(Cl)c(Cl)c2)o1 (stereo unspecified)
active: [5] 90% | [13] 32.8%
inactive: all other assays above

CCc1c(C(=O)N2CCCN(C)CC2)csc1C
active: [5] 63% | [6] 44%
inactive: all other assays above

CC(C)CCN1CCN(Cc2ccsc2)CC1CCO (stereo unspecified)
active: [5] 90% | [6] 45% | [13] 33.8%
inactive: all other assays above

Cc1cc(OCc2cc(C(=O)NCC3(C)COC3)no2)cc(C)c1Cl
active: [5] 66% | [13] 40.6%
inactive: all other assays above
